# Results as given in PubChem BioAssay.
# Calls of active or inactive are those of the source.
# Assays:
# [1] = tested on: PRMT1 (protein arginine N-methyltransferase 1); experiment: small molecules binding arginine methyltransferase PRMT1 – biochemical, small-molecule microarray, 635 nm fluorescence, primary screen (AID 1088); settings: higher = more signal;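 further: binding of Prmt1 protein to compounds spotted on small-molecule microarray slides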
# [2] = growth effects on S. cerevisiae YJM789 – YJM789 clinical isolate, OD600, 24 h, basal, primary screen (AID 1089); settings: higher = more signal, called active from +8 up or from −8 down;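 further: growth of clinical yeast isolate S. cerevisiae YJM 789 seeded 1000 cells per well; test concentration not given here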
# [3] = S. pombe growth modifiers, basal conditions – strain 972, OD600, 24 h, no modulator, primary screen (AID 1090);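 further: basal condition with compound alone and no growth modifier present; test concentration not given here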; settings: S. pombe 972 growth, higher = more signal, called active from +8 up or from −8 down
# [4] = budding yeast growth modifiers under rapamycin – strain BY4716, OD600, 96 h, primary screen (AID 1091); further: test concentration not given here; settings: S. cerevisiae BY4716 + rapamycin, higher = more signal, called active from +8 up or from −8 down
# [5] = biological target: Torsin-1A-interacting protein 2 (Homo sapiens) (UniProt Q8NFQ8); experiment: small molecules binding lysate-expressed LULL1 – cell lysate, human LULL1 lysate, 635/667 nm fluorescence, primary screen (AID 1092); settings: small-molecule microarray, hLULL1 lysate binding, 635 nm fluorescence; higher = more signal;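 further: probe is lysate of COS7 cells overexpressing human LULL1; score merges per-feature 667 nm fluorescence with signal-to-noise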
# [6] = optical density change of DRC41 E. coli – strain DRC41, OD650, 24 h, E. coli filamentation project, primary screen (AID 1093);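 further: MC1000 strain lacking acrAB efflux and sulA so SOS filamentation is blocked; test concentration not given here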; settings: E. coli DRC41 growth, higher = more signal, called active from +8 up or from −8 down
# [7] = probe aLefty2 binding to arrayed compounds – biochemical, biotinylated probe, 635/667 nm fluorescence, primary screen (AID 1094); settings: small-molecule microarray, higher = more signal;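 further: score merges spot fluorescence near 667 nm with spot signal-to-noise ratio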
# [8] = tested on: Noggin (protein binding on small-molecule microarray); experiment: small molecules binding Noggin protein – biochemical, 635/667 nm fluorescence, primary screen (AID 1095); settings: 635 nm fluorescence, higher = more signal;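 further: score merges 667 nm feature fluorescence with signal to noise over triplicate slides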
# [9] = biological target: Neurogenic locus notch homolog protein 3 (Homo sapiens) (UniProt Q9UM47); experiment: small molecules binding NOTCH3 protein – biochemical, 635/667 nm fluorescence, primary screen (AID 1096); settings: small-molecule microarray, 635 nm fluorescence, higher = more signal
# [10] = probe aEGFR binding to arrayed compounds – biochemical, biotinylated probe, 635/667 nm fluorescence, primary screen (AID 1097); settings: small-molecule microarray, higher = more signal;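 further: probe is a biotinylated anti-EGFR antibody binding compounds printed on slides; score combines fluorescence near 667 nm and signal to noise of each spot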
# Chain of Torsin-1A-interacting protein 2 (Homo sapiens) (Q8NFQ8 whole entry, looked up): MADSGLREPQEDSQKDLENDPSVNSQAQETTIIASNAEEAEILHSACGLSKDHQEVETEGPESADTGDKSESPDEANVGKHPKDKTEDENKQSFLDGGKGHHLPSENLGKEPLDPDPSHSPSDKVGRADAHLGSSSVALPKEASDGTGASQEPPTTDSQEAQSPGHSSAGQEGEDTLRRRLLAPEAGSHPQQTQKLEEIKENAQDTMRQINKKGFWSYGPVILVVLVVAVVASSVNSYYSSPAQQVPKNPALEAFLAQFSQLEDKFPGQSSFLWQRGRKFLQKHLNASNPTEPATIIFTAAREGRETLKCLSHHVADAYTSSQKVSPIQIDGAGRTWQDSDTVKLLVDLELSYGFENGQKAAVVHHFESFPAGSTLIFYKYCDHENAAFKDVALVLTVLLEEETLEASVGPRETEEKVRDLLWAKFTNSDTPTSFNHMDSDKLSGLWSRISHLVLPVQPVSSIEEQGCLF
# Chain of Neurogenic locus notch homolog protein 3 (Homo sapiens) (Q9UM47 whole entry, looked up): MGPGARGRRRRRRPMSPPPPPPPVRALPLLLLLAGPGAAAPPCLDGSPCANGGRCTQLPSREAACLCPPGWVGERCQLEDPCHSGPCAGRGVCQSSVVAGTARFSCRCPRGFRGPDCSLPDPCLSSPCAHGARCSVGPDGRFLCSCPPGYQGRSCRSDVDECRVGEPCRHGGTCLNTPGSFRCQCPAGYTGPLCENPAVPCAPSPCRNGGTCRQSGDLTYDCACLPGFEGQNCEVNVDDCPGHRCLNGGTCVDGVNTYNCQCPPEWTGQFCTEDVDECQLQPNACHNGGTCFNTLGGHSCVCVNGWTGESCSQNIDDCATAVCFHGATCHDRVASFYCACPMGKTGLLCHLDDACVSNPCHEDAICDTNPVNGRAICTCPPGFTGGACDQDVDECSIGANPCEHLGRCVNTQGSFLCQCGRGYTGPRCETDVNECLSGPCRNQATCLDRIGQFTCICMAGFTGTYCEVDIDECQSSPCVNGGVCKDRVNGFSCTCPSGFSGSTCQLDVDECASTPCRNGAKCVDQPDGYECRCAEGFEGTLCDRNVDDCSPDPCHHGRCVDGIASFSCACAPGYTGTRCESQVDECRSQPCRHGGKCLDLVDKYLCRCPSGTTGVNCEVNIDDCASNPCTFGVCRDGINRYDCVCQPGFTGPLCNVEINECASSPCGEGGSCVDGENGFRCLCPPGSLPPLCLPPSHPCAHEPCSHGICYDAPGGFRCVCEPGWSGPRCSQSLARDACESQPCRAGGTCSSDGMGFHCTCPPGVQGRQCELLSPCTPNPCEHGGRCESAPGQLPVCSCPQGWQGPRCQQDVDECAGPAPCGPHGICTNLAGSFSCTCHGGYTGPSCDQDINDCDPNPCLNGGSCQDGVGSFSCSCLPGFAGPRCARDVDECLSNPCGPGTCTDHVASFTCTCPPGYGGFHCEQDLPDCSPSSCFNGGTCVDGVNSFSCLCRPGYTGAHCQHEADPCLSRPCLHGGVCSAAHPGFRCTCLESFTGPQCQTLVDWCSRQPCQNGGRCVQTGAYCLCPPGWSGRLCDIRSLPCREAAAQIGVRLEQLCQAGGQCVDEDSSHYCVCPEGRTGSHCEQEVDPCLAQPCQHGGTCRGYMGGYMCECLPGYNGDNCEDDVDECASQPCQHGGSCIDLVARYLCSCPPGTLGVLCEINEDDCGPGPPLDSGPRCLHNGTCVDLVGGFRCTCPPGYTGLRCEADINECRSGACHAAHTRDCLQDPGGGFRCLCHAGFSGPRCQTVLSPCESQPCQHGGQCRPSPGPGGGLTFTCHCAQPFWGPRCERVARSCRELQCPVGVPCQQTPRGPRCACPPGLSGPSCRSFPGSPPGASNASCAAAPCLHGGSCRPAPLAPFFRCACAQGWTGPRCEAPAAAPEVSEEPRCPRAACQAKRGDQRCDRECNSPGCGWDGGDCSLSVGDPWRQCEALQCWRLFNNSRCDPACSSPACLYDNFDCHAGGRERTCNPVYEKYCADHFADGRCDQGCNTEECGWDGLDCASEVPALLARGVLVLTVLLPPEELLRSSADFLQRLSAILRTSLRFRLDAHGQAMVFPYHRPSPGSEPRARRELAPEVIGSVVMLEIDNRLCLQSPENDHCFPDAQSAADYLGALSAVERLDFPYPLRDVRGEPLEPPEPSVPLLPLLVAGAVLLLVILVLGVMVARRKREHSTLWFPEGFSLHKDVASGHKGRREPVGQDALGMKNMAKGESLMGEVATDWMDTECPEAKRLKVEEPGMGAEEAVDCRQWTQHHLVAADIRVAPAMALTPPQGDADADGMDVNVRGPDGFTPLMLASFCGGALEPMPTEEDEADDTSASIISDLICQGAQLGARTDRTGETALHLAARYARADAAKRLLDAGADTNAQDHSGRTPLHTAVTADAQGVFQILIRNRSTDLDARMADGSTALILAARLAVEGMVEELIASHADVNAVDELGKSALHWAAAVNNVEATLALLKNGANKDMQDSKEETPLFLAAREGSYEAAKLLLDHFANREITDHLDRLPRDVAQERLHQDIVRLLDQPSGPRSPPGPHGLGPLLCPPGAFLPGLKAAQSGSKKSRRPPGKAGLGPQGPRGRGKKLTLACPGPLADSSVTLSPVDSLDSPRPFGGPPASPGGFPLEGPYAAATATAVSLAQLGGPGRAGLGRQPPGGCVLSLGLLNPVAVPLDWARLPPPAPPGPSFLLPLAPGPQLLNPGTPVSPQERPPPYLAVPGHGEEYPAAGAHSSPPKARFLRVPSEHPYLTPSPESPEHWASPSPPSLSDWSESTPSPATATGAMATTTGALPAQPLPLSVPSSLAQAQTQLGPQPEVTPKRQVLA
SMILES,composite z-score [1],z-score [2],z-score [3],z-score [4],composite z-score [5],z-score [6],composite z-score [7],composite z-score [8],composite z-score [9],composite z-score [10]
CS(=O)(=O)CCOC(=O)C1=CC(CCCO)=CC(c2cccs2)N(Cc2cc3c(cc2Br)OCO3)C=C1C(=O)OCCS(C)(=O)=O (stereo not given),1.56,0.187 (inactive),-1.16 (inactive),-0.919 (inactive),2.82,0.734 (inactive),-0.0379,0.91,1.06,0.0503
COc1cc(CO)ccc1OC(C)=O,0.657,-2.07 (inactive),-1.44 (inactive),-0.377 (inactive),0.0135,1.14 (inactive),-0.332,0.601,0.317,-0.112
COC(=O)[C@@]1(Cc2ccc(OC)cc2)[C@H]2c3cc(C(=O)N(C)C)n(Cc4c(OC)[nH]cc(C)c4=O)c3C[C@H]2CN1C(=O)c1ccccc1,-0.386,-1.88 (inactive),0.349 (inactive),-0.464 (inactive),3.62,-0.252 (inactive),-0.0404,-0.0598,0.145,0.487
C[C@H]1NC(=O)[C@H](Cc2ccccc2)NC(=O)[C@@]23C(=O)N[C@@H](Cc4ccccc4)C2[C@H](C)[C@@]2(C)O[C@H]2C3/C=C/C/C=C\CNC1=O (stereo not given in full),-0.839,0.967 (inactive),0.266 (inactive),0.865 (inactive),-1.32,1 (inactive),-0.0724,-0.389,-0.795,-0.183
COCCCNC(=O)[C@@]1(C)c2ccccc2C(=O)N(Cc2cc(C(F)(F)F)cc(C(F)(F)F)c2)[C@H]1c1ccc(CO)cc1,1.55,-0.122 (inactive),0.585 (inactive),-0.777 (inactive),3.01,0.666 (inactive),-0.166,-1.08,-0.134,-0.26
Cc1ccc(S[C@]2(C(=O)O)CC(=O)N(C3Cc4ccccc4C3)[C@@H]2c2ccc(CO)cc2I)cc1,0.46,-1.47 (inactive),-1.01 (inactive),1.6 (inactive),2.32,-0.263 (inactive),0.125,-1.02,-0.891,-0.132
CCOC(=O)[C@H]1C/C=C/C[C@H](C(=O)OCC)C(=O)O[C@H]2[C@@H](OC)O[C@H](CO)[C@@H](OC(=O)Nc3ccc4c(c3)OCO4)[C@@H]2OC1=O,0.921,1.12 (inactive),0.079 (inactive),6.03 (inactive),2.35,1.59 (inactive),-0.0238,-0.259,0.145,-0.071
O=C1N(CCS(=O)(=O)c2ccccc2)c2ccccc2C[C@@]12COC(c1ccc(OCCCO)cc1)=N2,1.47,0.631 (inactive),-1.07 (inactive),1.14 (inactive),2.9,-0.405 (inactive),0.456,0.75,1.07,0.242
C=CC(COC(C)=O)NS(=O)(=O)c1ccc(Br)cc1 (stereo not given),0.1,-0.141 (inactive),-0.467 (inactive),-0.9 (inactive),0.185,-0.975 (inactive),0.0216,0.598,0.604,0.0749
COC(=O)c1c(CC[C@@H](CO)NC(=O)N[C@@H](Cc2ccccc2)Cn2cc(C3(O)CCCCC3)nn2)oc(C(C)=O)c1C(=O)OC,1.55,-2.65 (inactive),-1.81 (inactive),-0.415 (inactive),1.38,1.31 (inactive),-0.0441,1.09,1.12,0.0117
CC(=O)NCCCC[C@@H]1NC(=O)[C@@H]2C[C@H](C(=O)NCCCCN(C)C)[C@H](c3ccc(O)cc3)N2C1=O,-0.0942,-0.442 (inactive),0.169 (inactive),-0.687 (inactive),1.65,1.14 (inactive),-0.0906,-0.126,-0.322,-0.109
O=C1O[C@@H](c2ccccc2)[C@@H](c2ccccc2)N2[C@@H](c3ccc(O)cc3)[C@]3(C(=O)Nc4ccc(C#CC5(O)CCCCCC5)cc43)[C@@H](C(=O)N3CCCCCCC3)[C@H]12,1.54,1.16 (inactive),0.321 (inactive),2.09 (inactive),4.45,0.26 (inactive),1.42,2.41,1.07,1.24
CCCCC=C[C@@H](NC(=O)c1cccs1)c1ccccc1,-0.0502,0.464 (inactive),0.845 (inactive),1.72 (inactive),2.01,-0.312 (inactive),0.0812,-0.222,0.955,-0.0746
COC(=O)[C@@]1(Cc2ccc(F)cc2)[C@H]2c3cc(C(=O)N(C)C)n(CCc4ccccn4)c3C[C@H]2CN1C(=O)c1ccccc1,1.16,2.9 (inactive),0.423 (inactive),-0.616 (inactive),3.94,0.196 (inactive),-0.0278,0.259,0.861,0.709
CC=CC(O)C1C=CC2C(=O)N(c3ccccc3)C(=O)C2N1Nc1ccc(C(C)C)cc1 (stereo not given),1.53,0.842 (inactive),0.877 (inactive),1.06 (inactive),3.13,-1.71 (inactive),0.183,0.321,1.05,0.14
C[C@]1(C(=O)NCc2ccccc2)c2ccccc2C(=O)N(Cc2ccc(OC(F)(F)F)cc2)[C@H]1c1ccc(CO)cc1,-0.0073,-0.913 (inactive),-0.935 (inactive),-0.67 (inactive),2.06,1.36 (inactive),-0.0719,0.0824,-0.184,-0.0689
NCCCCCCNC(=O)[C@H]1C[C@H]2C(=O)NCC(=O)N2[C@H]1c1cccc(OCCO)c1,1.58,0.23 (inactive),-1.12 (inactive),-0.442 (inactive),1.59,1.1 (inactive),0.0537,1.5,1.15,-0.034
COC(=O)[C@@]1(Cc2ccccc2)N=C(c2ccc(OCCCO)cc2)O[C@H]1c1ccccc1N=[N+]=[N-],1.49,0.288 (inactive),-2.2 (inactive),5.8 (inactive),1.35,0.319 (inactive),0.0484,0.884,0.802,-0.0953
COCCOC(=O)N1C(=O)[C@@]2(c3cc(C#CCCO)ccc31)[C@H](C(=O)NC[C@H](O)c1ccccc1)[C@H]1C(=O)O[C@H](c3ccccc3)[C@H](c3ccccc3)N1[C@@H]2c1ccc(O)cc1,0.66,1.22 (inactive),0.572 (inactive),1.68 (inactive),2.35,0.856 (inactive),-0.0862,1.7,0.459,-0.137
COc1ccc([Si](C)(C)[C@@H]2[C@@H](CC(=O)N(CCO)Cc3ccccc3)O[C@]3(C(=O)N(C)c4ccccc43)[C@H]2C)cc1,1.54,-0.943 (inactive),0.14 (inactive),0.451 (inactive),1.81,-0.0145 (inactive),0.512,1.21,0.963,0.238
CO[C@H]1O[C@H](CO)[C@@H](OC(=O)Nc2ccc3c(c2)OCO3)[C@H](OC(=O)Nc2ccccc2)[C@H]1OC(=O)Nc1ccccc1,1.54,1.67 (inactive),0.383 (inactive),1.76 (inactive),3.4,-0.703 (inactive),-0.0702,0.704,1.15,-0.0354
COc1ccc([Si](C)(C)[C@H]2[C@H](CC(=O)N(CCO)Cc3ccccc3)O[C@@]3(C(=O)N(Cc4cccc(N5CCC5=O)c4)c4ccccc43)[C@@H]2C)cc1,1.39,-0.763 (inactive),-0.509 (inactive),1.16 (inactive),1.64,2.57 (inactive),-0.0188,0.847,0.976,-0.0334
COCCOC(=O)N1C(=O)[C@@]2(c3cc(C#CCC(C(=O)OC)C(=O)OC)ccc31)[C@H](C(=O)N1CCCCCCC1)[C@H]1C(=O)O[C@H](c3ccccc3)[C@H](c3ccccc3)N1[C@@H]2c1ccc(OCCO)cc1,1.54,1.47 (inactive),0.168 (inactive),2.66 (inactive),4.11,0.275 (inactive),1.66,2.02,1.05,1.26
CC(C)(C)OC(=O)CC[C@]1(C(=O)N2CCCCC2)N=C(c2ccc(OCCCO)cc2)O[C@H]1c1ccccc1N=[N+]=[N-],1.54,0.589 (inactive),0.402 (inactive),0.73 (inactive),3.05,1.62 (inactive),0.292,1.21,1.01,0.872
C=CC[C@@]1(C(=O)NCC(O)CO)N=C(c2ccc(OCCCO)cc2)O[C@@H]1c1ccccc1N=[N+]=[N-] (stereo not given in full),1.18,-0.711 (inactive),-1.89 (inactive),0.068 (inactive),3.79,1.01 (inactive),0.208,0.84,1.04,0.0376
O=c1oc(-c2ccccc2)nc2cc(Br)ccc12,0.35,0.844 (inactive),-1.43 (inactive),-0.0605 (inactive),0.711,0.258 (inactive),-0.0478,0.625,0.693,-0.111
COCCOC(=O)N1C(=O)[C@@]2(c3ccccc31)[C@H](C(=O)Nc1nc3ccccc3s1)[C@H]1C(=O)O[C@H](c3ccccc3)[C@H](c3ccccc3)N1[C@@H]2c1ccc(OCCO)cc1,1.54,1.13 (inactive),1.36 (inactive),3.37 (inactive),3.23,1.07 (inactive),-0.0767,1.76,1.13,-0.0581
[N-]=[N+]=NCc1ccccc1C[C@@]1(C(=O)N2CCOCC2)N=C(c2ccc(OCCCO)cc2)O[C@@H]1c1ccccc1CN=[N+]=[N-],1.58,0.466 (inactive),-0.559 (inactive),28 (active),3.28,0.291 (inactive),0.743,0.631,0.967,0.662
C=C(CCCC)/C(=C/C[C@H](OC(C)=O)c1ccc(CO)o1)c1cnc2ccccc2c1,1.43,-0.237 (inactive),-0.923 (inactive),1.37 (inactive),1.46,0.111 (inactive),-0.0998,1.12,1.07,0.0324
